# High-throughput results: PubChem, National Center for Advancing Translational Sciences (NCATS)
# In the library only some 10% were active in any assay of this set; here they are far more common.
# BAZ2B inh: BAZ2B (human) inhibition; Q9UIF8; AlphaScreen BAZ2B-H3K14Ac peptide displacement; Potency, µM (doses to about 114 µM), without a hit: at the top dose activity change, negative = inhibition, usual class: inhibitors; 360,000 tested, 4.4% active; AID 504333; further: on the % scale 0 is the no-effect control and ±100 the full control effect; nearly all actives have a fitted effect of over 60% in size
#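 In this displacement format the biotinylated H3(5-23) peptide acetylated at Lys14 serves as ligand at 50 nM, with BAZ2B at 50 nM in PBS pH 7.4 containing 0.01% Tween-20. Donor and acceptor beads are 10 ug/mL final.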
# GLS inhibitor: inhibitors of human glutaminase (GLS); 410,000 tested, 0.21% active; Potency, µM (highest dose often 45.5 µM), without a hit: at the top dose activity change, negative = inhibition, usual class: inhibitors; O94925; GLS enzymatic activity, qHTS titration; further: on the % scale 0 is the no-effect control and ±100 the full control effect
#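 Human kidney-isoform GLS in 45 mM KH2PO4 pH 8.2, 0.02% Tween-20, with compound, started with 1mM L-Glutamine (added stock). Glutamate oxidase/HRP/Amplex red coupled fluorescence read at start and after 30 min at RT.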
# JMJD2A Tudor: blocks the human JMJD2A Tudor domain; O75164; AlphaScreen JMJD2A-Tudor / H3K4me3 peptide binding; Potency, µM (titrated, usually from 114 µM), for inactives: at the highest dose activity change, negative = inhibition, usual class: inhibitors; 390,000 tested, 4.4% active; further: on the % scale 0 is the no-effect control and ±100 the full control effect; nearly all actives have a fitted effect of over 50% in size
# HP1b chromo inh: inhibitors of HP1-beta chromodomain binding to methylated histone tails. Potency, µM (top dose mostly 114 µM), without a hit: at the highest dose activity change, negative = inhibition, actives largely listed as inhibitors. P83916. 390,000 tested, 0.56% active. AlphaScreen HP1-beta / biotin-H3K9me3 peptide binding; further: nearly all actives have a fitted effect of over 70% in size
# Target sequence (P83916 whole entry, looked up): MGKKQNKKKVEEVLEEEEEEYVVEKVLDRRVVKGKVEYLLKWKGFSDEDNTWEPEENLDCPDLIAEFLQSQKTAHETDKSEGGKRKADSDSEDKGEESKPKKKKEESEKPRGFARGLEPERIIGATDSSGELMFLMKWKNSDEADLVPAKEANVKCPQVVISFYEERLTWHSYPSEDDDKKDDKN
#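 Compound inhibition of the preformed complex between 50 nM HP1-beta and 50 nM biotinylated H3K9me3 peptide was read by AlphaScreen. Buffer was PBS pH 7.4 with 0.01% Tween-20. Incubations ran 30 min at room temperature, with 10 ug/mL donor/acceptor beads.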
# G9a block: inhibitors of human histone lysine methyltransferase G9a; G9a H3K9 monomethylation, AlphaScreen, 2 h; 350,000 tested, 8.8% active; Q96KQ7; Potency, µM (titrated, usually from 102 µM), for inactives: at the highest dose activity, negative = inhibition, usual class: inhibitors; further: on the % scale 0 is the no-effect control and ±100 the full control effect; nearly all actives have a fitted effect of over 75% in size
# Target sequence (Q96KQ7 913-1193 limits assumed): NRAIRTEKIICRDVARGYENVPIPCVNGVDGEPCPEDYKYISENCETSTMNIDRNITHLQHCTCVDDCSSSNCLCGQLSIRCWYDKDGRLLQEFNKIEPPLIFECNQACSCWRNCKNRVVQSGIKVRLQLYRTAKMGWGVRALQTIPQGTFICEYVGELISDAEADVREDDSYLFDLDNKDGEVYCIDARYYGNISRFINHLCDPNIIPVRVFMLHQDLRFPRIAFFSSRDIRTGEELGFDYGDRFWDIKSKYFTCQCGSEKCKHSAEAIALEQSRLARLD
#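 Step 1: enzyme (final 20 nM) with compound, 15 min RT. Step 2: substrate peptide 500 nM and SAM 20 uM, 2 h RT. Step 3: anti-H3K9me1 antibody and AlphaScreen beads, 10 min, then plate read.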
# Numbers without * were called inactive; ? = inconclusive; . = not tested or not shown; [ ] = another dose, or the depositor's remark. The call rests on the fitted dose curve; in most records, active means well fitted curve in the direction sought with a large enough effect; inconclusive means small, poorly fitted or top-dose-only effect, or another doubt; inactive means no such curve, though single readings can be large; an effect the other way counts as inactive or inconclusive. Potency means the concentration at half of the fitted maximal effect.
SMILES,BAZ2B inh,GLS inhibitor,JMJD2A Tudor,HP1b chromo inh,G9a block
CCOc1ccccc1Oc1coc2cc(OCC(=O)O)ccc2c1=O,-32%,-12%,-15%,-21%,14µM*
O=C(CC1C(=O)NCCN1Cc1cccc(C(F)(F)F)c1)NC1CCCCCC1 (stereo not given),-21%,3%,-30%,20%,40µM*
O=C(COc1ccc(S(=O)(=O)N2CCOCC2)cc1Cl)NCc1ccco1,-23%,-1%,-6%,48%,26%
O=C(COC(=O)/C=C/c1ccco1)NCc1ccccc1,-36%,23%,-18%,45%,?
O=C(Nc1nc(-c2ccccc2)cs1)c1cccc(S(=O)(=O)N2CCN(Cc3ccccc3)CC2)c1,?,-2%,-29%,11%,?
Nc1nc(C2C(=O)CCCC2=O)cs1,45µM*,15%,10µM*,5%,-2%[12.7 µM]
COc1ccc(C2CC(=O)Oc3c(C(CCN4CCOCC4)c4ccc5c(c4)OCO5)c(OC)cc(OC)c32)cc1 (stereo not given),.,.,56µM*,-28%,.
CC(=O)NNC(=S)NC(=O)c1ccc(C)cc1,?,0%,9%,40%,?
CC1Cc2ccccc2N1C(=O)NC1CC(=O)N(c2ccc3c(c2)OCCO3)C1 (stereo not given),.,1%,-17%,15%,-40%
C/C(CCc1ccc2c(c1)OCO2)=N\N=C(/N)SC1CC(=O)N(c2ccccc2F)C1=O (stereo not given),16µM*,8%,-10%,24%,33%[0.501 µM]
O=C(NCCCN1CCCCC1)c1ccc2c(c1)NC(=O)c1ccccc1S2,-4%[57.1 µM],-7%,-19%,21%,50µM*
O=C(COC(=O)c1ccccn1)NC1CCCCC1,-25%,5%,-7%,25%,.
Cc1ccc(C)c(-n2c(-c3cccnc3)n[nH]c2=S)c1,?,15%,22µM*,8%,32µM*
COc1ccc(Nc2nc(N3CCCC3)c3ccccc3n2)cc1,?,18%,45µM*,?,-42%[12.7 µM]
Cc1cccc(C(=O)NCC(=O)N(C)CC(=O)Nc2ccc(N3CCOCC3)cc2)c1,-16%,-4%,1%,24%,?
COc1ccc(NC(=O)c2cc(F)c(F)cc2Cl)cc1Cl,0%,-13%,-12%,3%,-5%
CN(C)c1ccc(NC(=O)COC(=O)c2ccc3c(c2)OCO3)cc1,.,36%,?,?,.
CCN(CC)C(=O)[C@H]1CC(CC(=O)NCCc2ccccn2)C(=O)N2CCc3c([nH]c4ccc(OC)cc34)[C@]12C (stereo not given in full),.,4%,-8%,21%,.
CC(/C=N\NC(=O)CN1CCN(S(=O)(=O)c2ccc(C)cc2)CC1)=C\c1ccccc1,-3%,-2%,?,2%,-2%
COc1ccccc1Nc1nc(N)nc(CN2CCN(c3ccccc3)CC2)n1,50µM*,8%,56µM*,-1%,?
COc1ccc(-c2nc(S(=O)(=O)c3ccc(C)cc3)c(N3CCCCC3)o2)cc1,?,-7%,50µM*,?,3.5µM*
N#Cc1cnn(Cc2ccccc2)c1/N=C/N1CCOCC1,-1%,4%,-6%,45%,2%[12.7 µM]
COc1cccc(CCN2CCC(CNS(=O)(=O)c3cc(-c4cc(C)no4)ccc3C)CC2)c1,?,-2%,-35%,-9%[57 µM],71µM*
COC(=O)c1ccc(CN2CCc3ccccc32)cc1,?,-20%,40µM*,-19%,.
Cc1oc(-c2cccs2)nc1CS(=O)CC(=O)NC1CCCCCC1 (stereo not given),-2%,0%,-22%,7%,40µM*
SMILES,BAZ2B inh,GLS inhibitor,JMJD2A Tudor,HP1b chromo inh,G9a block
CC(=O)NCc1ccc(C(=O)COC(=O)COc2ccccc2)s1,-31%,-15%,-9%,23%,20µM*
COc1cc(C)c(Cl)cc1S(=O)(=O)n1ccnc1C,?,-11%,-10%,12%,6%
COc1ccc2c(c1)C(=NNc1ccc(C(=O)O)cc1)c1cc(OC)ccc1-2,40µM*,-1%,50µM*,?,?
COc1cc(/C=C2\SC(=S)N(N3CCOCC3)C2=O)ccc1O,-4%,1%,-20%,136%,20%[59 µM]
O=C(Nc1ncc(Cc2ccc(F)cc2)s1)c1ccc2c(c1)CC(c1ccccc1)OC2=O (stereo not given),-1%,-2%,3%,37%,-2%[59 µM]
CCS(=O)(=O)c1nc(NC(C)=O)n[nH]1,50µM*,-17%,6%[11.4 µM],0%,5.6µM*
Cc1ccc(S(=O)(=O)c2nc(-c3ccccc3)oc2NCCCN2CCOCC2)cc1,-32%,5%,?,37%,?
O=C(CN1CCCCC1)N1CCCc2ccccc21,50µM*,6%,2.5µM*,?,?
CCN(CC)S(=O)(=O)c1ccc(C(=O)NNC(=O)c2cccs2)cc1,3%,-5%,-5%,28%,11%[59 µM]
O=C1c2cccc3cccc(c23)C(=O)N1OS(=O)(=O)c1ccccc1,7%,-11%,-23%,4%,27%[59 µM]
CCOC(=O)CN1C(=O)S/C(=C/C=C/c2ccc(N(C)C)cc2)C1=O,10µM*,7%,16µM*,13µM*,10µM*
CCC1CCc2sc(C(=O)OCC(=O)N(CCOC)c3c(N)n(Cc4ccccc4)c(=O)[nH]c3=O)cc2C1 (stereo not given),1%,5%,-8%,11%,28µM*
Oc1cccc(-c2nc3ccccc3s2)c1,9%,15%,-2%,59%,?
c1ccc2c(CN3CCOCC3)c3ccccc3c(CN3CCOCC3)c2c1,-33%,19%,-17%,22%,?
CCOc1ccc(CCNC(=O)c2ccc3c(Cl)c4c(nc3c2)CCCC4)cc1,-11%,0%,-11%,16%,-42%[59 µM]
NS(=O)(=O)c1ccc(NC(=S)NC(=O)c2ccc3c(c2)OCO3)cc1,-22%,12%,10%,17%,40µM*
CCCCCCCC[n+]1c(C)n(-c2ccccc2)c2ccc(NC(C)=O)cc21,-17%,0%,-4%,33%,40µM*
